Assay outcomes: PubChem BioAssay, National Center for Advancing Translational Sciences (NCATS)
Only some compounds are listed: those with a hit (about 3.1% of all), similar ones and a draw of the others.
ELG1 DNA repair = inhibitors of ELG1-dependent DNA repair in HEK293T cells; HEK293T ELG1-luciferase reporter, luminescence, 16 h; DNA damage induced by 5-fluorouridine; Potency, µM (top dose mostly 46.1 µM), for inactives: top-dose activity change, negative = inhibition, actives largely listed as inhibitors; 2.3% of 330,000 active; note: potency is the fitted concentration of half-maximal effect; % is set by controls: 0 for no effect and ±100 for the full control effect; nearly all actives have a fitted effect of over 55% in size
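In this reporter screen, reduction of luminescence relative to DMSO vehicle indicated activity. Compounds and 5-fluorouridine were added together to 2,000 cells per well, incubated for 16 hr at 37 °C, then developed with ONE-Glo.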
BRCA1 expr act = increases BRCA1 expression | MCF7-BRCA1-FFLuc reporter, luminescence, 48 h; response scale: scaled: vehicle 0%, 10 µM genistein 100% | Potency, µM (titrated, usually from 46.1 µM), for inactives: at the highest dose activation, hits mostly activators | 1.1% of 380,000 active | AID 624202; note: potency is the fitted concentration of half-maximal effect; nearly all actives have a fitted effect of over 80% in size
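MCF7-BRCA1-FFLuc cells, 2000/well in phenol-red-free MEM, attached 2 h then treated 48 h at 37 C. Luciferase luminescence read 15 min after reagent; normalized to genistein maximum activation (10microM) and DMSO, concentration-response fitted.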
IL-2 act = activates IL-2 in a cell-based reporter assay | activation, % (series mostly up to about 46 µM) | IL-2 activation reporter assay, cell-based qHTS; stimulated with anti-CD3/CD4/CD28 beads; in transgenic mouse T cells | 0.065% of 360,000 active; in the data active = activation above about 50%; inconclusive = mostly about 30% to 49%; note: 0% is about no effect
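EGFP and DsRed fluorescence is measured by plate cytometry in unstimulated transgenic mouse T cells exposed to compound for 60 minutes, then stimulated 18 hours at 37 degrees C with anti-CD3/anti-CD4 beads plus anti-CD28.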
Nrf2 activator = activators of Nrf2 (ARE) signaling; AREc32 ARE-luciferase reporter (MCF7-derived line), luminescence, 24 h; Potency, µM (top dose mostly 46.1 µM), without a hit: at the highest dose activation, usual class: activators; 0.31% of 410,000 active; note: potency is the fitted concentration of half-maximal effect; % of control where 0% means no effect; nearly all actives have a fitted effect of over 65% in size
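For detection, Steady-Glo was added and plates sat 30 min at RT; before that, AREc32_Fluc cells grown overnight in OPTI-MEM/5% FBS had been treated with 23 nL compound for 24 hr at 37 deg C.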
* hit, by the source's call; ? = inconclusive; nt = no result given; [ ] = dose if it differs, or a comment. Unless noted, calls come from the whole dose curve; as a rule, active = well fitted curve in the direction sought with a large enough effect; inconclusive = small, poorly fitted or top-dose-only effect, or another doubt; inactive = no such curve, though single readings can be large; an effect the other way counts as inactive or inconclusive.

SMILES | ELG1 DNA repair | BRCA1 expr act | IL-2 act | Nrf2 activator
CCc1nc(-c2ccc(OC)c(OC)c2)cc2cc(OC)c(OC)cc12 | 26µM* | -27% | -2 | 0%
CCOC(=O)c1cccc(-n2c(-c3ccc(OC)cc3)nc3nc4ccccc4nc32)c1 | 10µM* | nt | nt | nt
COc1ccccc1CO/N=C/NC(=O)c1c(OC)ccnc1Oc1ccc(F)cc1 | ? | -12% | -1 | 0%
O=C1C2C(C(=O)N1CCN1CCN(Cc3ccc([N+](=O)[O-])cc3)CC1)[C@H]1C=C[C@@H]2C1 (stereo partly specified) | 16µM* | -23% | 1 | 0%
Cc1ccc(-n2nnc(-c3cccnc3Cl)n2)cc1 | ? | 3.5µM* | 0 | 1%
CCOC(=O)C1(Cc2cccc(F)c2)CCN(Cc2ccc(COC)o2)CC1 | 23µM* | -17% | -4 | 0%
O=C(NCc1ccccc1Cl)c1ccc2c(c1)N(Cc1ccccc1)C(=O)c1ccccc1S2 | nt | nt | nt | 0%
CCC(C)Cn1cnc2c(SCc3ccccc3F)nc(N)nc21 (stereo unspecified) | nt | 13% | -1 | 7%
Cc1ccc2oc(Nc3nc(-c4ccccc4)cc(=O)[nH]3)nc2c1 | ? | 3.5µM* | 1 | 3%
COc1ccc(-n2nc(C(=O)NCC(=O)NC(C)C)c3ccccc3c2=O)cc1 | -1% | -20% | 0 | -1%
COc1ccc(OC)c(-c2cc(C(=O)Nc3c(C)nn(Cc4ccccc4Cl)c3C)no2)c1 | 0% | -54% | -1 | 2%
CN(CC(=O)Nc1ccc(Cl)cc1)CC(=O)Nc1sc2c(c1C(N)=O)CCC2 | nt | -48% | -3 | 10%
CC(=O)NC1Sc2ccccc2N=C1c1ccccc1 (stereo unspecified) | ? | 10µM* | 0 | ?
COC(=O)c1[nH]c2cc(C)ccc2c1NC(=O)CN1CCOCC1 | -11% | -6% | -1 | 0%
COc1ccc(C(C)=O)cc1CSc1nnc(Nc2ccccc2)s1 | 15µM* | -78% | 1 | 4%
COc1cccc(NC(=O)COc2ccccc2C(=O)Nc2ccccc2)c1 | nt | 21% | nt | nt
O=C(CCc1ccccc1)Nc1ccc2ccccc2n1 | ? | 7.1µM* | -4 | 0%
Cc1ccc(C(=O)c2c(C)oc3c2C(=O)C(=O)c2ccccc2-3)cc1 | ? | -72% | -1 | 9%
Oc1ccccc1/C=N/Nc1nccnc1Cl | ? | -75% | 0 | 6%
Cc1ccc2cc(C#N)c(NCCNC(=O)C3CC3)nc2c1C | 21µM* | -52% | 1 | 0%
Cc1nn(C)c(C)c1S(=O)(=O)N1CCC(C(=O)NC2CCCc3ccccc32)CC1 (stereo unspecified) | -11% | -18% | -1 | -1%
COc1ccc(C)cc1NC(=O)c1ccc2c(c1)N(Cc1cccc(Cl)c1)C(=O)c1ccccc1S2=O (stereo unspecified) | nt | nt | nt | 0%
N#CCCn1cc(/C=N/O)c(-c2ccc(F)cc2)n1 | -6% | -4% | 0 | -1%
CCN1C(=O)/C(=C/N2CCc3ccccc32)SC1=S | ? | 3.2µM* | 1 | 3%
CCOc1ccc(NC(=O)Cn2c(=O)c(CNc3ccc(OC)cc3)cc3ccc(OC)cc32)cc1 | nt | 1% | nt | -1%
SMILES | ELG1 DNA repair | BRCA1 expr act | IL-2 act | Nrf2 activator
CCCc1nc2oc3ccccc3c(=O)c2c(=O)n1-c1ccc(C)cc1 | ? | 15% | 1 | 11µM*
O=C(CSc1nc2ccccc2s1)c1cc2ccccc2o1 | nt | 17% | 2 | 9%
CCCn1cnc2c(SCCc3ccccc3)nc(N)nc21 | nt | 13µM* | 1 | 4%
Cc1cc(Cl)nc2nc(Cl)ccc12 | nt | 0% | nt | nt
COc1cc(C#Cc2c(-c3cncn3C)n(C)c3ccc(-c4cc(OC)c(OC)c(OC)c4)cc23)cc(OC)c1 | 5.2µM* | -93% | -1 | -4%
CSc1nc(N)n2nc(-c3ccccc3)cc2n1 | ? | 36% | -1 | 7.9µM*
O=C(Nc1ccccc1Cl)c1ccn[nH]1 | ? | 13µM* | 0 | 6%
Cc1nn(-c2ccc(F)cc2)c(Cl)c1/C=N/NC(=O)c1cccc(S(=O)(=O)N2CCCC2)c1 | 0% | -9% | 0 | 0%
Cc1ccc(C(=O)NC(=S)Nc2cccc(NC(=O)c3ccccc3Cl)c2)cc1[N+](=O)[O-] | 18µM* | -5% | -3 | 3%
COc1cc(OC)cc(C(=O)NC2CCN(CC(=O)Nc3cccc4ccccc34)CC2)c1 | 12µM* | -5% | 0 | 0%
Cn1c(SCC(=O)NCC2CCCO2)nc2c([nH]c3ccccc32)c1=O (stereo unspecified) | ? | -6% | 1 | 11%
CSc1ccc(-c2nnc(NC(=O)c3ccc4c(c3)OCCO4)o2)cc1 | nt | nt | nt | -1%
COc1ccc(CN2C(=O)CN(S(C)(=O)=O)CC2(C)C(=O)NCc2ccccc2)cc1OC (stereo unspecified) | nt | nt | -1 | nt
O=C(Cc1ccc(OCc2ccccc2)cc1)NO | nt | 59% | nt | nt
CC(C)=CCC[C@H](C)C[C@@H]1CC2=C(C(=O)OC(C)(C)O2)[C@@H](c2ccc(F)cc2)O1 | nt | 13% | -1 | 1%
Cc1ccc(OCc2nnc(SCC(=O)c3ccccc3)n2-c2ccccc2)cc1 | 23µM* | -50% | -5 | 11%
Cc1csc(NCC(=O)c2c(C)[nH]c3ccccc23)n1 | nt | -8% | nt | nt
Cc1ccc(-c2nc(C(Cl)Cl)c3ccccc3n2)cc1 | 23µM* | 55% | -3 | 5%
COc1cc(C(=O)NCCc2sc(-c3cccc(F)c3)nc2C)cc(OC)c1OC | nt | nt | nt | 1%
CCS(=O)(=O)N1CCc2cc(C(=O)Nc3cc(C(F)(F)F)ccc3Cl)ccc21 | nt | 9% | nt | 0%
CCOn1c(=O)c(-c2cc3ccccc3o2)[n+]([O-])c2ccccc21 | ? | 5% | 52* | 6%
O=C(OCC(=O)N1CCCC1)c1c(Cl)cccc1Cl | ? | -29% | 0 | ?
CCCN1CNc2c(c(=O)[nH]c(=S)n2CCc2ccc(C)c(C)c2)C1 | nt | -32% | nt | nt
CC(=O)c1c(C)[nH]c(C(=O)Nc2cccc(S(=O)(=O)N(C)C)c2)c1C | ? | -1% | -4 | 21%
O=C(NCc1cccs1)c1ccncc1 | 9% | -1% | -2 | -1%
CCn1c(O)c(C=Nc2ccccc2)sc1=S | ? | 3.2µM* | 4 | 7%
COc1cc(/C=N/n2cnnc2)ccc1OCc1ccc(C)cc1 | ? | 10µM* | 0 | 4%
Cc1ccc(CNC(=O)C(=O)NCC(c2ccco2)S(=O)(=O)c2ccc(C)cc2)cc1 (stereo unspecified) | nt | nt | nt | -1%
CCN(CC)c1ccc(C(=O)NCc2ccc3c(c2)CCN3C(=O)c2ccc(F)cc2)cc1 | nt | nt | nt | 0%
Cc1cccc(-n2cc(CN3CCN(Cc4nccn4C)CC3)c(-c3cccc(F)c3)n2)c1 | 18µM* | 69% | -2 | 6%
